Experimental findings from PubChem BioAssay AID602393 (Broad Institute, 2012) are described below.

Out of some 350,000 compounds screened, about 7,000 (2%) were called active. For the sample, actives were picked, then their nearest neighbours and some compounds at random. Values without a mark were called inactive. No stated cut-off is given here; in the data, active means activation above about 40%; inconclusive means no clear call, values can overlap the other calls; inactive means below that.

The assay in a line: raisers of Bmi1 knock-in reporter signal – mouse ES cells, Bmi1 luciferase knock-in, single point, esBAF inhibitor project, primary screen (AID 602393).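 Further: 0% = median of the plate's neutral control wells and 100% = double that signal; a rise in the Bmi1 reporter signal indicates esBAF inhibition.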 The settings on record: 24 h, at 12.5 µM, active compounds read high, 100% = twice the neutral-well signal.
With `COc1cc(-n2c(C)nc3cc(C(=O)NCc4ccco4)ccc32)cc(OC)c1OC`, the reporter increase was -1.78%. The result for `O=C(Nc1ccccc1)N1CCC(C(=O)N2CCN(Cc3ccccc3)CC2)CC1` reads 12%. `COc1ccc(CNc2ncnc3ccccc23)cc1`: the reporter increase is -11.7%. Consider `COc1cc2ccccc2cc1C(=O)Nc1ccc(S(=O)(=O)Nc2cc(C)on2)cc1`, for which the reporter increase is 5.76%. Turning to `COCC#Cc1cnc2c(c1)C(=O)N([C@@H](C)CO)C[C@@H](C)[C@H](CN(C)C(=O)Nc1ccccc1OC)O2`, the reporter increase is -2.03%. Turning to `CCCNC(=O)C[C@H]1CC[C@H]2[C@@H](COc3ccc(NC(=O)Nc4c(C)noc4C)cc3C(=O)N2C)O1`, the reporter increase is -1.98%.

On to `O=C(Nc1ccc2c(c1)CCC2)c1ccc(Br)s1`, for which the reporter increase was 21.7%.

As for `COc1ccc2nc(NC(=O)c3ccc(Br)s3)sc2c1`, the reporter increase was 71.6% (active).

On to `CCn1ccnc1CN(C)C(=O)c1cc(COc2ccc(Cl)cc2OC)on1`, for which the reporter increase was 1.62%.

For `CCCC(=O)Nc1nc2ccc(NC(=O)c3c(F)c(F)c(OC)c(F)c3F)cc2s1`, the reporter increase is -33%.

For the compound `O=C(NN=Cc1ccc2c(c1)CCC2)c1ccccc1O`, the reporter increase is 59.3% (active). With `C[C@H]1CN([C@@H](C)CO)S(=O)(=O)c2ccc(-c3ccccc3)cc2O[C@H]1CN(C)C(=O)CC1CC1`, the reporter increase is -0.183%.

Consider `C[C@@H]1CN([C@@H](C)CO)C(=O)c2cc(NC(=O)Cc3ccccc3)ccc2O[C@@H](C)CCCCO[C@H]1CN(C)C(=O)Nc1cccc2ccccc12`, for which the reporter increase was 1.67%. As for `CC(C)(C)NC(=O)Cn1nnc(-c2ccccc2Cl)n1`, the reporter increase was 56.6% (active).

`O=C(Cc1ccccn1)NCC[C@H]1CC[C@H](NS(=O)(=O)c2ccccc2)[C@@H](CO)O1`: the reporter increase was -4.76%. On to `O=C(C[C@@H]1CC[C@H](NC(=O)Nc2cc(F)ccc2F)[C@H](CO)O1)NCc1ccncn1`, for which the reporter increase was 4.9%. On to `COc1ccc(-c2cnc3c(c2)C(=O)N([C@@H](C)CO)C[C@@H](C)[C@H](CN(C)C)O3)cc1`, for which the reporter increase is -2.94%. As for `O=C(NNC(=O)c1cc2c(s1)CCCC2)c1ccccc1`, the reporter increase is 40.9% (active).

For `CCc1cc(C(=O)Nc2nnc(C3CC3)s2)sc1C`, the reporter increase is 53.3% (active). The result for `COCC1CCCN(C(=O)c2ccc3oc(C(C)C)nc3c2)C1` (centres undefined) reads 21.9%; that for `COc1ccccc1-c1sc2ccccc2c1-c1ccc(C(C)=O)cc1`, 34.4%; that for `COCn1c(COc2ccccc2)nc2ccccc21`, 80.5% (active). On to `C[C@@H]1CN([C@H](C)CO)C(=O)c2c(c3ccccc3n2C)-c2ccccc2CO[C@@H]1CN(C)C(=O)Nc1ccccc1`, for which the reporter increase was 2.44%. In the case of `CCC1([N+](=O)[O-])COC(c2ccc(C)cc2)OC1` (centres undefined), the reporter increase was -1.7%.

For `CCCNC(=O)[C@@H]1[C@@H](CO)[C@@H]2Cn3c(ccc(-c4cccc(OC)c4)c3=O)[C@H]1N2C(=O)NCCC`, the reporter increase was 1.23%. As for `O=C(Nc1ccc(Cl)cc1)N1C[C@@H]2[C@H](c3ccccc31)[C@@H](CO)N2C(=O)c1cccnc1`, the reporter increase is 13.8%. The result for `O=C(Cc1c(F)cccc1Cl)N1CCN(C(=O)c2ccco2)CC1` reads 3.68%. With `CCc1c(C)nc2cc(-c3cccs3)[nH]n2c1=O`, the reporter increase is 48.4% (active). For `Cc1cccc(S(=O)(=O)N[C@H]2CC[C@@H](CCNS(=O)(=O)c3ccccc3F)O[C@H]2CO)c1`, the reporter increase is -0.839%. Take `CCCc1cc(C(=O)N2CCCC(CO)(CCCc3ccccc3)C2)n(C)n1` (centres undefined): the reporter increase was 9.89%.

On to `Cc1ccc(S(=O)(=O)Nc2ccc3c(c2)C(=O)N([C@@H](C)CO)C[C@@H](C)[C@H](CN(C)Cc2ccncc2)O3)cc1`, for which the reporter increase is 2.63%. In the case of `O=C(C[C@@H]1CC[C@@H](NC(=O)c2cccnc2)[C@H](CO)O1)NCCN1CCCCC1`, the reporter increase is -6.27%.

As to `CCOC(=O)c1ccc(-c2ccc(C(=O)Nc3cccnc3)o2)cc1`, the reporter increase was 58.2% (active). In the case of `C[C@@H]1CN([C@@H](C)CO)C(=O)c2cc(NC(=O)C3CCCCC3)ccc2O[C@@H](C)CCCCO[C@H]1CN(C)C(=O)Nc1ccc2c(c1)OCO2`, the reporter increase is 7.74%. Turning to `CC=Cc1ccc2n(c1=O)C[C@@H]1[C@@H](CO)[C@H](C(=O)NCCCN3CCOCC3)[C@H]2N1Cc1cocn1` (mixture of isomers), the reporter increase was -2.98%. Consider `Cc1cc(C)cc(NC(=O)NC2CCCCCCC2)c1`, for which the reporter increase is 15.2%.

As for `Cc1c(C(N)=O)sc2ncn(CCOc3ccccc3)c(=O)c12`, the reporter increase is 16.1%.

Consider `C[C@H](NC(=O)C[C@H]1C=C[C@H](NS(=O)(=O)c2cccc(F)c2)[C@@H](CO)O1)c1ccccc1`, for which the reporter increase was -4.57%. Turning to `CSc1ccccc1NC(=O)c1cnc2sc(C)cn2c1=O`, the reporter increase was 68.8% (active).

With `C[C@@H]1CN([C@@H](C)CO)S(=O)(=O)c2ccc(C#Cc3ccccc3F)cc2O[C@H]1CN(C)C(=O)c1ccc2c(c1)OCO2`, the reporter increase was 0.756%. The figure for `CC(=O)N(C)C[C@@H]1Oc2cc(-c3cccnc3)ccc2S(=O)(=O)N([C@H](C)CO)C[C@H]1C` is 2.38%. Take `C[C@H](CO)N1C[C@H](C)[C@@H](CN(C)C(=O)Nc2ccc3c(c2)OCO3)OCCCC[C@H](C)Oc2ccc(NC(=O)Nc3ccc4c(c3)OCO4)cc2C1=O`: the reporter increase was 45% (active). In the case of `C[C@@H]1CN([C@@H](C)CO)C(=O)Cc2cc(NC(=O)CCCCCC(=O)Nc3ccccc3N)ccc2O[C@H]1CN(C)Cc1ccc(Cl)c(Cl)c1`, the reporter increase was -6.35%. For the compound `COc1ccc(C(=O)NC2CC(C)(C)NC(C)(C)C2)cc1OC`, the reporter increase is 0.227%.

`O=C(C[C@@H]1C[C@@H]2c3cc(NC(=O)Cc4ccncc4)ccc3O[C@@H]2[C@H](CO)O1)NCc1cccc(F)c1`: the reporter increase was -1.25%. Regarding `Cc1cccc(N=Nc2c(O)[nH]c3ccc(F)cc23)c1`, the reporter increase is 72.6% (active). As to `CN1c2ccc(-c3ccccc3F)cc2[C@H]2[C@H](CCN2C(=O)Nc2cc(F)ccc2F)[C@H]1CO`, the reporter increase is 7.83%. For the compound `O=c1oc(-c2ccco2)nc2sc3c(c12)CCCCC3`, the reporter increase is 57.3% (active).

Consider `COc1ccc(Nc2ncnc3ccc(Br)cc23)c(OC)c1`, for which the reporter increase is -66.9%. The result for `O=S(=O)(Nc1ccc2nc(N3CCOCC3)sc2c1)c1ccccc1` reads 73% (active); that for `O=C(C[C@H]1C[C@@H]2c3cc(NC(=O)C4CCC4)ccc3O[C@@H]2[C@@H](CO)O1)NCCN1CCCCC1`, -1.5%; that for `CCOC(=O)CSc1nnc(CNc2ccc(F)cc2)o1`, 4.3%.

Consider `COc1ccccc1CNC(=O)C[C@@H]1CC[C@H]2[C@@H](COc3ccc(NS(=O)(=O)c4ccc(C)cc4)cc3C(=O)N2C)O1`, for which the reporter increase is 1.61%. For the compound `COC(=O)C[C@H]1CC[C@@H](NC(=O)c2ccccc2)[C@@H](CO)O1`, the reporter increase was -2.05%. Turning to `O=C(c1cc(COc2cccc(C(F)(F)F)c2)on1)N1CCSCC1`, the reporter increase was -2.92%. The figure for `Cc1csc2nc(COC(=O)c3cccc(N(C)C)c3)cc(=O)n12` is 82.1% (active). The figure for `CO[C@@H]1CN(C)C(=O)c2cc(NS(=O)(=O)CC(F)(F)F)ccc2OC[C@H](C)N(Cc2ccccn2)C[C@@H]1C` is 0.135%; for `CCCC#Cc1cnc2c(c1)C(=O)N([C@@H](C)CO)C[C@@H](C)[C@@H](CN(C)C(=O)c1ccccc1)O2` it is -1.26%. The figure for `O=c1oc2cc(O)ccc2cc1-c1ccc(F)cc1` is 47.3% (active).

`O=S(=O)(NCC[C@H]1CC[C@@H](NS(=O)(=O)c2cccc(Cl)c2)[C@@H](CO)O1)c1cccc(F)c1`: the reporter increase was 8.34%.

In the case of `COc1cccc(NC(=O)COc2cccnc2[N+](=O)[O-])c1`, the reporter increase was 20%. In the case of `COc1ccc(NC(=O)Nc2ccc3nsnc3c2)cc1`, the reporter increase is 100% (active).

Consider `C[C@@H]1CN([C@@H](C)CO)S(=O)(=O)c2ccc(-c3cncnc3)cc2O[C@@H]1CN(C)C(=O)C1CC1`, for which the reporter increase was -3.14%. On to `CC(C)NC(=O)N(C)C[C@H]1Oc2ccc(NC(=O)CCC(F)(F)F)cc2CC(=O)N([C@@H](C)CO)C[C@@H]1C`, for which the reporter increase was -3.69%. As for `O=[N+]([O-])c1ccc(N2CCOCC2)cc1`, the reporter increase was 6.61%. As for `CO[C@@H]1CN(C)C(=O)c2cc(NS(C)(=O)=O)ccc2OC[C@H](C)N(C(=O)C2CC2)C[C@@H]1C`, the reporter increase was 0.928%. For `COCC(=O)N(C)C[C@@H]1Oc2cc(C3=CCCC3)ccc2S(=O)(=O)N([C@@H](C)CO)C[C@H]1C`, the reporter increase was 0.332%. The result for `CO[C@@H]1CN(C)C(=O)c2cc(NS(=O)(=O)c3cccc(Cl)c3)ccc2OC[C@@H](C)NC[C@@H]1C` reads 3.71%; that for `O=C(C1CCOCC1)N1C[C@H]2[C@@H](c3ccccc31)[C@@H](CO)N2Cc1ccccc1F`, 0.141%; that for `COc1ccc(S(=O)(=O)Nc2ccc3c(c2)CC(=O)N([C@@H](C)CO)C[C@@H](C)[C@H](CN(C)S(=O)(=O)c2ccccc2)O3)cc1`, 4.43%. Consider `Cc1c(CCC(=O)O)c(=O)oc2cc(OCc3ccc(Br)cc3)ccc12`, for which the reporter increase is 14.3%.

In the case of `c1ccc(CCc2ccccn2)cc1`, the reporter increase is 16.6%. In the case of `COc1cc(-c2nnc(NC(=O)C3=COCCO3)o2)cc(OC)c1OC`, the reporter increase is -0.666%. The figure for `Cc1cccc(NC(=O)/C=C/c2ccc3c(c2)OCO3)n1` is 9.44%.
